# PubChem BioAssay (NCI)
# The panel holds about 79,000 compounds, 15% with a hit somewhere; the sample as a whole holds those more often. Unmarked numbers belong to inactive results. Active and inactive are the calls of the source. No stated cut-off is given here; in the data, active means growth inhibition above about 70%; inactive means the rest.
# Legend:
# [1] = NCI Yeast Anticancer Drug Screen. Data for the wt1 strain (AID 149);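 further: 0% = growth of vehicle-treated wt1 cultures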; conditions: S. cerevisiae wt1 strain (SPY 50644) growth inhibition, active compounds read high
# Method in brief: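 Yeast wt1 strain exposed to compounds; growth inhibition measured relative to vehicle-treated controls.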
# [2] = NCI Yeast Anticancer Drug Screen. Data for the rad50EPP+ strain (AID 151);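 further: 0% = growth of vehicle-treated control cultures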; conditions: S. cerevisiae rad50 mutant strain, active compounds read high
# Method in brief: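 Vehicle-normalised growth inhibition; rad50EPP+ yeast strain, altered in DNA damage repair, compound-treated.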
# [3] = NCI Yeast Anticancer Drug Screen. Data for the mgt1 strain (AID 153); conditions: S. cerevisiae mgt1 mutant growth inhibition, active compounds read high
# Method in brief: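 Vehicle-normalized growth inhibition is determined in mgt1 yeast, a strain selected for a defined alteration in DNA repair or cell cycle control.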
# [4] = NCI Yeast Anticancer Drug Screen. Data for the rad50 strain (AID 155);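 further: 0% = growth of vehicle-only cultures of the same strain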; conditions: S. cerevisiae rad50 strain growth inhibition, active compounds read high
# Method in brief: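 Yeast carrying a defined DNA repair defect were exposed to test compounds, and growth was compared with vehicle-treated controls to give percent inhibition.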
# [5] = NCI Yeast Anticancer Drug Screen. Data for the mec2-1 strain (AID 157); conditions: S. cerevisiae mec2-1 strain, active compounds read high
# Method in brief: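 Mutant yeast (mec2-1) grown with compound; growth inhibition relative to vehicle control reported.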
# [6] = NCI Yeast Anticancer Drug Screen. Data for the rad14 strain (AID 159);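 further: 0% = growth of vehicle-treated control cultures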; conditions: S. cerevisiae rad14 strain growth inhibition, active compounds read high
# Method in brief: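 Yeast cells carrying a defined DNA-repair defect were exposed to compounds, and growth inhibition was calculated relative to vehicle-treated control cultures.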
# [7] = NCI Yeast Anticancer Drug Screen. Data for the sgs1 mgt1 strain (AID 161);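 further: 0% = growth of cultures given vehicle only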; conditions: S. cerevisiae sgs1 mgt1 strain, active compounds read high
# Method in brief: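 Yeast cells carrying a defined DNA-repair defect were exposed to test compounds. Growth inhibition was measured relative to vehicle-treated controls.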
# [8] = NCI Yeast Anticancer Drug Screen. Data for the cln2 rad14 strain (AID 165);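 further: 0% = growth equal to vehicle treated cultures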; conditions: S. cerevisiae cln2 rad14 strain, active compounds read high
# Method in brief: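 Readout is yeast growth inhibition versus vehicle-treated controls, using a strain with cln2 and rad14 alterations exposed to compound.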
# [9] = NCI Yeast Anticancer Drug Screen. Data for the bub3 strain (AID 167); conditions: S. cerevisiae bub3 mutant strain, active compounds read high
# Method in brief: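 Compounds were applied to a genetically altered yeast strain carrying a cell-cycle control defect. Growth inhibition was scored against vehicle-treated controls.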
# [10] = NCI Yeast Anticancer Drug Screen. Data for the wt2 strain (AID 169);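 further: 0% = growth of vehicle-treated yeast cultures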; conditions: S. cerevisiae wt2 strain growth inhibition, active compounds read high
# Method in brief: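 Against vehicle-treated controls, the growth of yeast exposed to each compound was compared, and the inhibition was recorded.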
# [11] = NCI Yeast Anticancer Drug Screen. Data for the mlh1 strain (AID 171);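 further: 0% = growth of vehicle-treated control cultures of the same strain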; conditions: S. cerevisiae mlh1 strain growth inhibition, active compounds read high
# Method in brief: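 Measured: yeast growth. Reference: vehicle-treated controls. Organism: strain with a defined alteration affecting DNA damage repair or cell cycle control, treated with compound.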
# [12] = NCI Yeast Anticancer Drug Screen. Data for the sgs1 strain (AID 173);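 further: 0% = growth of vehicle-only control cultures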; conditions: S. cerevisiae sgs1 mutant, active compounds read high
# Method in brief: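 Each compound was added to cultures of the altered yeast strain. Growth was recorded, and inhibition was derived by comparison with vehicle controls.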
# [13] = NCI Yeast Anticancer Drug Screen. Data for the mlh1 rad18 strain (AID 175); conditions: S. cerevisiae mlh1 rad18 strain growth inhibition, active compounds read high
# Method in brief: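 Genetically defined yeast (DNA repair-deficient) exposed to compounds; growth inhibition determined relative to vehicle.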
# [14] = NCI Yeast Anticancer Drug Screen. Data for the rad18 strain (AID 177); conditions: S. cerevisiae rad18 mutant growth inhibition, active compounds read high
# Method in brief: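 Vehicle-treated cultures served as the baseline for scoring compound-induced growth inhibition in DNA-repair-mutant yeast.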
# [15] = NCI Yeast Anticancer Drug Screen. Data for the CLN2oe strain (AID 163);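 further: 0% = growth of vehicle-only control cultures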; conditions: S. cerevisiae CLN2oe strain, active compounds read high
# Method in brief: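 Compounds are applied to yeast harbouring a defined cell-cycle control change; reduced growth compared with vehicle-treated controls gives the value.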
# [16] = at 5.0 µM (retest, dose inferred, filed as 0.5)
# [17] = at 50.0 µM (retest, dose inferred, filed as 5.0)
smiles,measurement,setting,value
CN(C)CCn1c2ccccc2c2nc3cc4ccccc4cc3nc21,growth inhibition,[1]; at 1.2 µM,15%
same,growth inhibition,[1]; at 3.7 µM,23%
same,growth inhibition,[1]; at 11.0 µM,28%
same,growth inhibition,[1]; at 33.0 µM,78% (active)
same,growth inhibition,[1]; at 100.0 µM,98% (active)
same,growth inhibition,[2]; at 1.2 µM,0%
same,growth inhibition,[2]; at 3.7 µM,38%
same,growth inhibition,[2]; at 11.0 µM,88% (active)
same,growth inhibition,[2]; at 33.0 µM,94% (active)
same,growth inhibition,[2]; at 100.0 µM,97% (active)
same,growth inhibition,[3]; at 1.2 µM,-2%
same,growth inhibition,[3]; at 3.7 µM,4%
same,growth inhibition,[3]; at 11.0 µM,14%
same,growth inhibition,[3]; at 33.0 µM,69%
same,growth inhibition,[3]; at 100.0 µM,98% (active)
same,growth inhibition,[4]; at 1.2 µM,12%
same,growth inhibition,[4]; at 3.7 µM,34%
same,growth inhibition,[4]; [16],48%
same,growth inhibition,[4]; at 11.0 µM,85% (active)
same,growth inhibition,[4]; at 33.0 µM,95% (active)
same,growth inhibition,[4]; [17],95% (active)
same,growth inhibition,[4]; at 50.0 µM,89% (active)
same,growth inhibition,[4]; at 100.0 µM,98% (active)
same,growth inhibition,[5]; at 1.2 µM,-18%
same,growth inhibition,[5]; at 3.7 µM,-10%
same,growth inhibition,[5]; [16],26%
same,growth inhibition,[5]; at 11.0 µM,14%
same,growth inhibition,[5]; at 33.0 µM,70% (active)
same,growth inhibition,[5]; [17],99% (active)
same,growth inhibition,[5]; at 50.0 µM,86.6% (active)
same,growth inhibition,[5]; at 100.0 µM,98% (active)
same,growth inhibition,[6]; at 1.2 µM,-4%
same,growth inhibition,[6]; at 3.7 µM,7%
same,growth inhibition,[6]; at 11.0 µM,28%
same,growth inhibition,[6]; at 33.0 µM,80% (active)
same,growth inhibition,[6]; at 100.0 µM,99% (active)
same,growth inhibition,[7]; [16],10%
same,growth inhibition,[7]; [17],91% (active)
same,growth inhibition,[7]; at 50.0 µM,88% (active)
same,growth inhibition,[8]; [16],30%
same,growth inhibition,[8]; [17],94% (active)
same,growth inhibition,[8]; at 50.0 µM,84.3% (active)
same,growth inhibition,[9]; at 1.2 µM,-13%
same,growth inhibition,[9]; at 3.7 µM,10%
same,growth inhibition,[9]; [16],13%
same,growth inhibition,[9]; at 11.0 µM,3%
same,growth inhibition,[9]; at 33.0 µM,72% (active)
same,growth inhibition,[9]; [17],95% (active)
same,growth inhibition,[9]; at 50.0 µM,87.6% (active)
same,growth inhibition,[9]; at 100.0 µM,98% (active)
same,growth inhibition,[10]; at 1.2 µM,18%
same,growth inhibition,[10]; at 3.7 µM,15%
same,growth inhibition,[10]; at 11.0 µM,27%
same,growth inhibition,[10]; at 33.0 µM,77% (active)
same,growth inhibition,[10]; at 100.0 µM,98% (active)
same,growth inhibition,[11]; at 1.2 µM,2%
same,growth inhibition,[11]; at 3.7 µM,9%
same,growth inhibition,[11]; at 11.0 µM,33%
same,growth inhibition,[11]; at 33.0 µM,80% (active)
same,growth inhibition,[11]; at 100.0 µM,98% (active)
same,growth inhibition,[12]; at 1.2 µM,-2%
same,growth inhibition,[12]; at 3.7 µM,5%
same,growth inhibition,[12]; at 11.0 µM,25%
same,growth inhibition,[12]; at 33.0 µM,85% (active)
same,growth inhibition,[12]; at 100.0 µM,98% (active)
same,growth inhibition,[13]; [16],34%
same,growth inhibition,[13]; [17],98% (active)
same,growth inhibition,[13]; at 50.0 µM,71.2% (active)
same,growth inhibition,[14]; at 1.2 µM,-11%
same,growth inhibition,[14]; at 3.7 µM,-10%
same,growth inhibition,[14]; at 11.0 µM,11%
same,growth inhibition,[14]; at 33.0 µM,87% (active)
same,growth inhibition,[14]; at 100.0 µM,98% (active)
CC(C)OC(CCC#N)c1ccc(Cl)cc1 (stereo unspecified),growth inhibition,[1]; at 1.2 µM,-35%
same,growth inhibition,[1]; at 3.7 µM,-28%
same,growth inhibition,[1]; at 11.0 µM,-24%
same,growth inhibition,[1]; at 33.0 µM,-13%
same,growth inhibition,[1]; at 100.0 µM,4%
same,growth inhibition,[2]; at 1.2 µM,-6%
same,growth inhibition,[2]; at 3.7 µM,1%
same,growth inhibition,[2]; at 11.0 µM,2%
same,growth inhibition,[2]; at 33.0 µM,5%
same,growth inhibition,[2]; at 100.0 µM,20%
same,growth inhibition,[3]; at 1.2 µM,-46%
same,growth inhibition,[3]; at 3.7 µM,-44%
same,growth inhibition,[3]; at 11.0 µM,-41%
same,growth inhibition,[3]; at 33.0 µM,-17%
same,growth inhibition,[3]; at 100.0 µM,7%
same,growth inhibition,[4]; at 1.2 µM,-22%
same,growth inhibition,[4]; at 3.7 µM,-25%
same,growth inhibition,[4]; [16],62%
same,growth inhibition,[4]; at 11.0 µM,-26%
same,growth inhibition,[4]; at 33.0 µM,-6%
same,growth inhibition,[4]; [17],99% (active)
same,growth inhibition,[4]; at 50.0 µM,3.4%
same,growth inhibition,[4]; at 100.0 µM,24%
same,growth inhibition,[5]; at 1.2 µM,-29%
same,growth inhibition,[5]; at 3.7 µM,-28%
same,growth inhibition,[5]; [16],55%
same,growth inhibition,[5]; at 11.0 µM,-18%
same,growth inhibition,[5]; at 33.0 µM,-2%
same,growth inhibition,[5]; [17],99% (active)
same,growth inhibition,[5]; at 50.0 µM,7.95%
same,growth inhibition,[5]; at 100.0 µM,7%
same,growth inhibition,[6]; at 1.2 µM,-22%
same,growth inhibition,[6]; at 3.7 µM,-26%
same,growth inhibition,[6]; at 11.0 µM,-12%
same,growth inhibition,[6]; at 33.0 µM,-6%
same,growth inhibition,[6]; at 100.0 µM,1%
same,growth inhibition,[7]; [16],2%
same,growth inhibition,[7]; [17],-4%
same,growth inhibition,[7]; at 50.0 µM,56%
same,growth inhibition,[15]; at 1.2 µM,11%
same,growth inhibition,[15]; at 3.7 µM,-6%
same,growth inhibition,[15]; at 11.0 µM,14%
same,growth inhibition,[15]; at 33.0 µM,15%
same,growth inhibition,[15]; at 100.0 µM,11%
same,growth inhibition,[8]; [16],48%
same,growth inhibition,[8]; [17],46%
same,growth inhibition,[8]; at 50.0 µM,6.8%
same,growth inhibition,[9]; at 1.2 µM,-18%
same,growth inhibition,[9]; at 3.7 µM,-12%
same,growth inhibition,[9]; [16],44%
same,growth inhibition,[9]; at 11.0 µM,-19%
same,growth inhibition,[9]; at 33.0 µM,5%
same,growth inhibition,[9]; [17],45%
same,growth inhibition,[9]; at 50.0 µM,-1.8%
same,growth inhibition,[9]; at 100.0 µM,4%
same,growth inhibition,[10]; at 1.2 µM,-19%
same,growth inhibition,[10]; at 3.7 µM,-21%
same,growth inhibition,[10]; at 11.0 µM,-17%
same,growth inhibition,[10]; at 33.0 µM,-12%
same,growth inhibition,[10]; at 100.0 µM,12%
same,growth inhibition,[11]; at 1.2 µM,-23%
same,growth inhibition,[11]; at 3.7 µM,-15%
same,growth inhibition,[11]; at 11.0 µM,-16%
same,growth inhibition,[11]; at 33.0 µM,6%
same,growth inhibition,[11]; at 100.0 µM,11%
same,growth inhibition,[13]; [16],42%
same,growth inhibition,[13]; [17],100% (active)
same,growth inhibition,[13]; at 50.0 µM,19.9%
same,growth inhibition,[14]; at 1.2 µM,-29%
same,growth inhibition,[14]; at 3.7 µM,-32%
same,growth inhibition,[14]; at 11.0 µM,-24%
same,growth inhibition,[14]; at 33.0 µM,-16%
same,growth inhibition,[14]; at 100.0 µM,0%
